Anthrax LF prot – anthrax lethal factor protease inhibition; P15917; multiplex microsphere protease cleavage assay, LF; inhibition, % at 10 µM; hit rate 0.12% among 360,000; note: plate controls were buffer without enzyme for full effect and enzyme alone for no effect
TcdB GH inh – blocks C. difficile toxin B glycohydrolase activity | inhibition, % at 9.99 µM | TcdB glycohydrolase enzymatic assay, plate reader | AID 652162 | P18177 | hit rate 0.24% among 350,000; in the data active = inhibition above about 10%
BoNT-F LC inh – inhibitors of Botulinum neurotoxin F light chain protease; inhibition, % at 10 µM; Multiplex microsphere protease cleavage assay, flow cytometry; hit rate 0.22% among 360,000; in the data active = inhibition above about 35%, passing the limit was not always enough; inconclusive = no clear call, values can overlap the other calls; note: plate controls were buffer without enzyme for full effect and enzyme alone for no effect
Autofluor counter – compound fluorescence in toxin protease inhibitor counterscreen; compound autofluorescence counterscreen, microsphere flow cytometry; hits give high values; fluorescence intensity (no concentration beside the values); hit rate 3.1% among 360,000; in the data active = fluorescence intensity above about 16000; inconclusive = no clear call, values can overlap the other calls
BoNT-A LC inh2 – BoNT A light chain protease inhibition | inhibition, % at 10 µM | hit rate 0.17% among 360,000 | multiplex microsphere protease substrate cleavage, flow cytometry; note: plate controls were buffer without enzyme for full effect and enzyme alone for no effect
* hit, by the source's call. Shown is part of a subset that was picked to be rich in hits. Cut-off read from the data, not from the text of the source, unless noted: active = inhibition above about 30%; inconclusive = no clear call, values can overlap the other calls; inactive = below that.

How did CCCN1C[C@H](C)[C@@H](OC)CN(C)C(=O)c2ccc(NC(=O)C3CC3)cc2OC[C@H]1C do in these assays?
TcdB GH inh: 1

How did CO[C@H]1CN(C)C(=O)c2cc(NC(=O)Nc3cc(F)ccc3F)ccc2OC[C@@H](C)N(C(=O)c2ccccn2)C[C@H]1C do in these assays?
TcdB GH inh: 1

What do the screens show for `C[C@H](CO)N1C[C@H](C)[C@@H](CN(C)C(=O)Nc2ccc3c(c2)OCO3)Oc2ccc(NS(=O)(=O)c3cn(C)cn3)cc2CC1=O`?
TcdB GH inh: -6

What do the screens show for `Cc1ccc(-c2nc3c(c(=O)c4ccccc4n3C)c(=O)n2-c2ccc(F)cc2)cc1`?
Anthrax LF prot: -3; TcdB GH inh: 1; BoNT-F LC inh: inconclusive; Autofluor counter: 5145; BoNT-A LC inh2: inconclusive

How did O=C(CCCn1c(=O)oc2ccccc21)N1CCc2ccccc2C1 do in these assays?
Anthrax LF prot: -2; BoNT-F LC inh: 2; Autofluor counter: 2970; BoNT-A LC inh2: 0

What do the screens show for `O=C(CCc1ccccc1)c1ccc2c(c1)OCCCO2`?
Anthrax LF prot: -1; BoNT-F LC inh: 4; Autofluor counter: 19780*; BoNT-A LC inh2: inconclusive

Results for Cc1ccccc1-c1nnc(SCC(=O)Nc2cccc(C)c2C)o1 ?
Anthrax LF prot: -3; BoNT-F LC inh: 5; Autofluor counter: 19363*; BoNT-A LC inh2: inconclusive

How did Cc1ccccc1-n1sc2cc(F)ccc2c1=O do in these assays?
Anthrax LF prot: 0; TcdB GH inh: 0; BoNT-F LC inh: -8; Autofluor counter: 4686; BoNT-A LC inh2: 89*

How did Cc1ccc2c(c1)N(Cc1ccncc1)C(=O)C(C)O2 (stereo unspecified) do in these assays?
Anthrax LF prot: -3; TcdB GH inh: -2; BoNT-F LC inh: 2; Autofluor counter: 22957*; BoNT-A LC inh2: 2

How did Cc1c(C(=O)N2CCN(S(=O)(=O)c3ccccc3)CC2)oc2ccccc12 do in these assays?
Anthrax LF prot: -2; TcdB GH inh: -1; BoNT-F LC inh: -9; Autofluor counter: 7117; BoNT-A LC inh2: -4

What do the screens show for `O=C(Nc1ccc(O)cc1)C1CCCN1S(=O)(=O)c1ccc(F)cc1` (stereo unspecified)?
Anthrax LF prot: -2; TcdB GH inh: 10*; BoNT-F LC inh: -4; Autofluor counter: 6221; BoNT-A LC inh2: 0

What do the screens show for `COc1ccc(Cl)cc1NC(=O)CSc1nnc(-c2ccco2)o1`?
Anthrax LF prot: -3; TcdB GH inh: 19*; BoNT-F LC inh: inconclusive; Autofluor counter: inconclusive; BoNT-A LC inh2: 3

Results for COc1ccc(C(=O)N2CCC(C(=O)Nc3ccccc3OC)CC2)cc1 ?
Anthrax LF prot: -1; BoNT-F LC inh: -3; Autofluor counter: 22688*; BoNT-A LC inh2: inconclusive

Results for CCCC(=O)OCC(=O)Nc1ccc2[nH]c(=O)[nH]c2c1 ?
Anthrax LF prot: -6; TcdB GH inh: 1; BoNT-F LC inh: 1; Autofluor counter: 4226; BoNT-A LC inh2: 0

Results for O=C(Cc1ccc(F)cc1)Nc1nccs1 ?
Anthrax LF prot: 15; TcdB GH inh: 1; BoNT-F LC inh: 42*; Autofluor counter: 2990; BoNT-A LC inh2: 1

Results for N#C[C@@H]1[C@@H](c2ccc(-c3cccc(F)c3)cc2)[C@H](CO)N1C(=O)NC1CCCCC1 ?
TcdB GH inh: -2

Results for Cc1ccsc1C(=O)OCc1nc2ccsc2c(=O)[nH]1 ?
Anthrax LF prot: 3; TcdB GH inh: 3; BoNT-F LC inh: 10; Autofluor counter: 5451; BoNT-A LC inh2: 5

How did O=C(OCCN=C1NS(=O)(=O)c2ccccc21)C1CC(=O)N(c2ccc3ccccc3c2)C1 (stereo unspecified) do in these assays?
Anthrax LF prot: -1; TcdB GH inh: 1; BoNT-F LC inh: 4; Autofluor counter: 19051*; BoNT-A LC inh2: inconclusive

What do the screens show for `Cc1ccc(-n2c(C)cc(C(=O)COC(=O)c3c(C)noc3C)c2C)cc1`?
Anthrax LF prot: -3; BoNT-F LC inh: -3; Autofluor counter: 23721*; BoNT-A LC inh2: 0

What do the screens show for `CCN(C(=O)COC(=O)c1nc(Cl)ccc1Cl)c1c(N)n(Cc2ccccc2)c(=O)[nH]c1=O`?
Anthrax LF prot: -2; TcdB GH inh: 1; BoNT-F LC inh: 2; Autofluor counter: 4034; BoNT-A LC inh2: 0

Results for O=C(CSc1nnnn1-c1ccccc1)N1CCc2ccccc2C1 ?
Anthrax LF prot: -2; BoNT-F LC inh: 0; Autofluor counter: 22363*; BoNT-A LC inh2: -1

Results for Cn1c(NCc2ccccc2)nc2c1c(=O)n(Cc1ccccc1)c(=O)n2C ?
Anthrax LF prot: 1; TcdB GH inh: 1; BoNT-F LC inh: -2; Autofluor counter: 10138; BoNT-A LC inh2: 0

How did CCc1nnc(NC(=O)/C=C/c2ccco2)s1 do in these assays?
Anthrax LF prot: 2; TcdB GH inh: -1; BoNT-F LC inh: 44*; Autofluor counter: 2625; BoNT-A LC inh2: 4

Results for Cc1ccc(-c2csc(NC(=O)/C=C/c3ccco3)c2C(=O)O)cc1 ?
Anthrax LF prot: -2; TcdB GH inh: 15*; BoNT-F LC inh: -1; Autofluor counter: 2597; BoNT-A LC inh2: 0
